Bioassay records deposited in PubChem BioAssay by National Center for Advancing Translational Sciences (NCATS).
TrxR1 inh: rat TrxR1 inhibition | recombinant rTrxR1, NADPH fluorescence consumption, selenite substrate | 1% of 390,000 active | Potency, µM (top dose mostly 114 µM), hits mostly inhibitors | O89049 | AID 588453; note: nearly all actives have a fitted effect of over 65% in size
Target sequence (O89049 whole entry, looked up): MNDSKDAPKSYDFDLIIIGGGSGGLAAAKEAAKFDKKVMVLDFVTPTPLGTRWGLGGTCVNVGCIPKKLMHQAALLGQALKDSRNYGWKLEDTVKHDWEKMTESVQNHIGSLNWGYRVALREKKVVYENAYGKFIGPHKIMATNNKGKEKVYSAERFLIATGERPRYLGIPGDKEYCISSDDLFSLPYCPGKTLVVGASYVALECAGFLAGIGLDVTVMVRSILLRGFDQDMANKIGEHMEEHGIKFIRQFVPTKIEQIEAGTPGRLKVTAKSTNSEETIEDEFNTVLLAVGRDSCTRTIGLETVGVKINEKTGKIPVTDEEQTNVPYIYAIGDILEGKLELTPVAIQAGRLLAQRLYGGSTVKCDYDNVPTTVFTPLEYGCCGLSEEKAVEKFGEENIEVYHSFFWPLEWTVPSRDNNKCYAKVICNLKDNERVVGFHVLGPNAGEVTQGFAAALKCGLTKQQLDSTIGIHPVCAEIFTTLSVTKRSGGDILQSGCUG
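Rat TrxR1 (90 nM in the dispensed reagent) was pre-reduced with 400 uM NADPH for 5 min at room temperature, then incubated with compound for 15 min. After 400 uM selenite was added, NADPH fluorescence (Ex 340/Em 450 nm) was followed for 8 min.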
GALK inhibitor: inhibitors of human galactokinase. AID 1868. Potency, µM (top dose mostly 57.5 µM), usual class: inhibitors. Purified GALK, Kinase-Glo residual ATP luminescence. P51570. 0.007% of 270,000 active
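Quantitative HTS: GALK 5 nM, ATP 35 uM, galactose 100 uM, 1 h room temperature, then luciferase-based ATP detection.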
PI4K2A inh: PI4K2A (human) kinase inhibition; purified PI4K2A, ADP-Glo luminescence, 1 h; hits give low values; Q9BTU6; 0.13% of 420,000 active; activity change, negative = inhibition, % at 76.9 µM; in the data active = activity change below about -50%; inconclusive = mostly about -30% to -49%
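ADP-Glo luminescence measured ADP generated by PI4K2A enzyme (4 ug/mL before mixing) with 1.2 mM PI substrate (pre-mix) and 300 microM ATP (pre-mix). Tris pH7.5 buffer with MgCl2, Triton X-100; 1 h reaction at ambient temperature.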
LDHA inh: blocks human lactate dehydrogenase A; 0.15% of 480,000 active; AID 1347041; purified LDHA, NADH/diaphorase-resazurin fluorescence; hits give low values; activity change, % (values are at about 110 or 230 µM); P00338; in the data active = activity change below about -30%; inconclusive = mostly about -25% to -30%
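Human LDH5 at 2 nM final in Tris HCl pH 7.4 with 0.06 mM NADH and 0.2 mM pyruvate, reacted 5 minutes at room temperature. Remaining NADH coupled via diaphorase/resazurin; resorufin fluorescence read at 0 and 20 minutes, normalized to enzyme-free and DMSO wells.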
a7 integrin act: activates integrin-mediated alleviation for muscular dystrophy; alpha7betagal myoblasts, beta-gal FDG fluorescence, 48 h; Potency, µM (titrated, usually from 38.3 µM), usual class: activators; AID 624291; 0.064% of 350,000 active; note: nearly all actives have a fitted effect of over 60% in size
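alpha7betagal+/- myoblasts (passage 13, 250/well) treated 48 h at 37C with compounds at 1:260 dilution of DMSO stock. Lysed, then beta-galactosidase activity read as FDG fluorescence (ex 480/em 540) after 30 min, with pre-read for autofluorescence.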
TrxR1 substrate: is turned over as a substrate by rat TrxR1; Potency, µM (series often up to 114 µM); 0.01% of 390,000 active; purified TrxR1 substrate turnover, NADPH consumption readout; O89049; note: nearly all actives have a fitted effect of over 50% in size
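Rat TrxR1, dispensed at 90 nM, was prereduced with 400 uM NADPH (final) for 5 min at ~22 deg C, then incubated with compound 15 min before 400 uM selenite. A first-read NADPH fluorescence drop versus no-compound background flagged substrates.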
Hits are given with their value; . = inactive; ? = inconclusive; / = no result shown; ! = not active in a repeat. Shown are actives, neighbours in structure and some others; about 1.1% of the full set was active somewhere. Unless noted, calls come from the whole dose curve; as a rule, active = well fitted curve in the direction sought with a large enough effect; inconclusive = small, poorly fitted or top-dose-only effect, or another doubt; inactive = no such curve, though single readings can be large; an effect the other way counts as inactive or inconclusive.

SMILES	TrxR1 inh	GALK inhibitor	PI4K2A inh	LDHA inh	a7 integrin act	TrxR1 substrate
Cc1ccc(C(=O)NCCc2c[nH]c3ccc(Cl)cc23)cc1	/	/	/	.	/	/
Cc1ccc(S(=O)(=O)N(C)C)cc1NC(=O)c1cc(-c2ccco2)nc2ccccc12	3.5µM	.	.	.	.	.
CCOc1cccc(CNc2ccc(O)cc2)c1OCc1ccc(Cl)cc1	44.7µM	/	?	.	.	.
C=C1CN(CC(=O)OC)S(=O)(=O)c2ccccc21	?	.	.	.	.	.
O=C1Cc2ccccc2C(=O)N1	/	/	-56.4	.	/	/
Cc1ccc(O)c(C(=O)N(C)Cc2ccc(Cl)cc2Cl)c1	/	/	/	.	/	/
CS(=O)(=O)N1CCN(C2C3CC4CC(C3)CC2C4)CC1 (stereo unspecified)	.	.	.	-31.9	.	.
C/C=C/C=C\C(=O)Nc1cccc(C2=NOC3(C2)C[C@@H](C(N)=O)N(C(=O)c2cc([N+](=O)[O-])cc([N+](=O)[O-])c2C)C3)c1 (stereo partly specified)	16µM	.	.	.	.	.
COc1ccc(C(=O)NNC(=O)c2ccccn2)cc1	.	.	-85.1	.	.	.
COc1ccc(S(=O)(=O)NNS(=O)(=O)c2ccc(OC)c(OC)c2)cc1OC	/	/	.	-81	/	/
Cc1ccc(C(=O)NCc2ccco2)cc1S(=O)(=O)Nc1cccc(C)c1C	79µM	.	.	.	.	.
N#C/C(=C\c1ccccn1)c1nc2ccccc2s1	56µM	.	.	.	.	.
Cc1ccccc1-c1nc(CS(=O)(=O)CC(=O)NCCCN2CCOCC2)c(C)o1	.	.	.	.	.	.
CSc1nnc(N2C(=O)C(O)=C(C(=O)c3ccco3)C2c2ccccc2F)s1 (stereo unspecified)	7.9µM	.	.	.	.	.
CCCCN(C(=O)c1cc(-c2ccco2)nc2ccccc12)c1c(N)n(CCC)c(=O)[nH]c1=O	79µM	/	.	.	.	.
C[C@@H]1CN([C@H](C)CO)C(=O)CCCn2nncc2CO[C@H]1CN(C)C	/	/	.	-33	.	/
O=C(Nc1ccccc1C(F)(F)F)C12CC3CC(CC(Cl)(C3)C1)C2	/	/	/	.	/	/
C=CCn1c(SCC(=O)N2CCOCC2)nc2scc(-c3ccco3)c2c1=O	45µM	.	.	.	.	.
CCCCCCCN(C(=O)CCl)c1ccccc1C	79.4µM	.	.	.	.	.
COc1ccc(Nc2nc(C)c(NC(=O)c3cccc(C)c3)c(Nc3ccc(OC)cc3)n2)cc1	/	/	/	.	/	/
CCn1cc(C#N)c(=O)n(Cc2nc(-c3ccc(F)cc3)no2)c1=O	/	/	/	.	/	/
CCOc1ccc(-c2cc3ccccc3[nH]2)cc1	/	/	/	.	/	/
Nc1ccc2c(c1)C(=O)C(=O)c1ccccc1-2	6.31µM	6.31µM	?	.	.	3.98µM
CCc1cc(=O)oc2c(C)c(OCc3ccc(OC)cc3)ccc12	/	/	/	.	/	/
C=CCSc1nnc(N2C(=O)C(O)=C(C(=O)c3ccco3)C2c2ccccc2F)s1 (stereo unspecified)	50µM	.	.	.	.	.
SMILES	TrxR1 inh	GALK inhibitor	PI4K2A inh	LDHA inh	a7 integrin act	TrxR1 substrate
N#Cc1ccc(-c2ccc(C3Nc4ccccc4C(=O)N3O)o2)cc1 (stereo unspecified)	7.1µM	/	.	.	/	.
CC(c1ccc(F)c(F)c1)N(C)CCS(=O)(=O)CCC(N)=O (stereo unspecified)	/	/	/	.	/	/
Cc1ccc(C(NC(=O)N2CCN(C)CC2)C(Cl)(Cl)Cl)cc1F (stereo unspecified)	/	/	/	.	/	/
Cc1ccc2c(c1)-c1ccccc1C2=O	/	/	/	.	/	/
Cc1cccc(NC(=O)COc2ncnc3ccccc23)c1	/	/	/	.	/	/
O=C(c1cc(-c2ccccc2O)on1)N1CCc2ccccc2C1	.	.	.	.	.	.
CCOc1ccc(/C=N/OCc2c(Cl)cccc2Cl)cc1OC	/	/	/	.	/	/
O=C(NC(=S)Nc1ccc(S(=O)(=O)Nc2nccs2)cc1)c1ccc(F)cc1	22.4µM	/	.	.	.	.
Cc1cc(NC(=O)CSc2nnc(COc3ccccc3)n2Cc2ccco2)no1	.	.	.	.	.	.
Cc1ccnc2ccc3ccccc3c12	89µM	/	/	/	/	.
Fc1ccc(-c2csc(SCc3ccccc3F)n2)cc1	/	/	/	.	/	/
O=C(O)c1cc(-c2ccco2)nc2ccc(Br)cc12	1.3µM!	.	.	.	.	.
CC(C)(C)C(=O)NC(=S)Nc1ccc(S(=O)(=O)Nc2nccs2)cc1	.	.	.	.	.	.
Cc1oc(-c2nc(C#N)c(NC3CC3)o2)cc1S(=O)(=O)N(C)C	/	/	/	.	/	/
Fc1ccc(-c2nc(CSc3ccc4c(c3)OCCO4)cs2)cc1	/	/	/	.	/	/
CCNC(=O)CSc1nnc(C2CC2)n1-c1ccccc1	.	.	.	.	.	.
COc1ccccc1-c1ccc([C@@H]2C[C@H]3[C@H](CON3C)CN2C(=O)c2ccco2)cc1	/	/	.	-32.2	.	/
COc1ccc(C=C2C(=O)OC(C)(C)OC2=O)cc1OC	?	.	.	.	.	.
CCOc1ccc(OCCCCNC(C)(C)C)cc1	.	.	.	.	.	.
O=C1CC(c2ccc(C(=O)O)cc2)c2sc(C(=O)O)c(-c3ccccc3)c2N1 (stereo unspecified)	/	/	/	.	/	/
COc1ccc(/C=C/c2c(-c3ccc(OC)cc3)oc3ccccc23)cc1	44.7µM	/	.	.	.	.
O=C(/C=C/c1ccccc1)/C=C/c1ccc(-c2ccccc2)cc1	/	/	/	.	/	/
CC(=O)Nc1c(O)cc(Br)c2nonc12	.	/	/	.	/	.
Cc1cccc(OCc2nc(C#N)c(N3CCOCC3)o2)c1	/	/	/	.	/	/
O=C(CN(CCc1ccccc1)C(=O)Cn1nnc(-c2cccs2)n1)NCc1ccco1	50.1µM	.	.	.	.	.
SMILES	TrxR1 inh	GALK inhibitor	PI4K2A inh	LDHA inh	a7 integrin act	TrxR1 substrate
CCc1ccc(OCc2cccc(C(=O)O)c2)cc1	/	/	/	.	/	/
O=S(=O)(CCN1CCN(C(c2ccccc2)c2ccccc2)CC1)C(F)(F)F	1.58µM	.	.	.	.	.
O=C(CSc1oc(-c2ccco2)nc1S(=O)(=O)c1ccccc1)NCC1CCCO1 (stereo unspecified)	?	.	.	.	.	.
C=CCNC(=O)NC(=O)CN(C)c1ccc2ccccc2c1	/	/	/	.	/	/
Cc1nc([N+](=O)[O-])c(N2CCOCC2)n1Cc1ccccc1	.	.	.	.	.	.
C#CCNC(=O)CN(Cc1cccs1)C1CC1	/	/	/	.	/	/
